Measurements from PubChem BioAssay AID1159580 (chemical genetic matrix, 2015).
Values joined by “and” are separate entries in the source; they are usually repeats but may differ in a detail not shown here. Identical values can stand only once. Among all 5,500 compounds or so, about 2,000 (36%) were called active. About 18% were inconclusive and are not listed. No stated cut-off is given here; in the data, active means normalized growth mostly below about 0.91 (no sharp cut-off); inconclusive means no clear call, values can overlap the other calls; inactive means mostly above about 0.92. The list shows a part of the results.

Assay: chemical genetic growth profiling, strain panel (AID 1159580);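 further: tested at 20 µM; growth read once vehicle control cultures reached saturation at 30 °C; 1 = growth at the plate median or of vehicle wells; lower values mean less growth of the strain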
Conditions: S. cerevisiae deletion strains, growth OD

Measured: normalized growth

O=C(O)c1cc(=O)c2c(OCC(O)COc3cccc4oc(C(=O)O)cc(=O)c34)cccc2o1
inactive: locus YAL013W, strain DEP1, hits give low values 1.01 | locus YAL021C, strain ccr4, hits give low values 0.964 | locus YAL026C, strain drs2, hits give low values 1.01 | locus YAL030W, strain snc1, hits give low values 0.996 | locus YBL061C, strain skt5, hits give low values 0.977 | locus YBR009C, strain hhf1, hits give low values 0.994 | locus YBR021W, strain FUR4, hits give low values 1.01 | locus YBR023C, strain chs3, hits give low values 0.992 | locus YBR171W, strain sec66, hits give low values 0.96 | locus YBR229C, strain ROT2, hits give low values 1.01 | locus YBR231C, strain swc5, hits give low values 0.963 | locus YBR279W, strain paf1, hits give low values 0.995 | locus YCL011C, strain gbp2, hits give low values 1 | locus YCL016C, strain dcc1, hits give low values 1.02 | locus YCL029C, strain bik1, hits give low values 1.02 | locus YCL061C, strain MRC1, hits give low values 0.983 | locus YCL069W, strain vba3, hits give low values 0.977 | locus YCR088W, strain abp1, hits give low values 0.974 | locus YDL005C, strain med2, hits give low values 0.974 | locus YDL035C, strain GPR1, hits give low values 1.01 | locus YDL040C, strain nat1, hits give low values 0.964 | locus YDL074C, strain BRE1, hits give low values 1.01 | locus YDL101C, strain DUN1, hits give low values 1.01 | locus YDL185W, strain tfp1, hits give low values 1.03 | locus YDL192W, strain arf1, hits give low values 1.02 | locus YDR001C, strain nth1, hits give low values 0.971 | locus YDR069C, strain doa4, hits give low values 0.971 | locus YDR101C, strain arx1, hits give low values 1.03 | locus YDR137W, strain rgp1, hits give low values 0.973 | locus YDR159W, strain sac3, hits give low values 0.926 | locus YDR162C, strain NBP2, hits give low values 1.01 | locus YDR195W, strain ref2 0.896 | locus YDR297W, strain sur2, hits give low values 0.987 | locus YDR318W, strain mcm21, hits give low values 1.02 | locus YDR334W, strain swr1, hits give low values 0.969 | locus YDR335W, strain msn5, hits give low values 0.967 | locus YDR388W, hits give low values 1.02 | locus YDR392W, strain spt3, hits give low values 1.03 | locus YDR502C, strain sam2, hits give low values 1 | locus YEL003W, strain gim4, hits give low values 0.955 | locus YEL037C, strain rad23, hits give low values 0.955 | locus YEL061C, strain CIN8 (second series), hits give low values 0.964 | locus YEL061C, strain CIN8, hits give low values 1.01 | locus YER015W, strain faa2, hits give low values 0.99 | locus YER016W, strain bim1, hits give low values 0.996 | locus YER110C, hits give low values 1.03 | locus YER111C, strain swi4, hits give low values 0.972 | locus YER155C, strain BEM2 (second series), hits give low values 0.935 | locus YER155C, strain BEM2, hits give low values 1.01 | locus YER167W, strain BCK2, hits give low values 1.01 | locus YFR010W, strain ubp6, hits give low values 0.969 | locus YGL078C, strain dbp3, hits give low values 1.01 | locus YGL086W, strain mad1, hits give low values 1 | locus YGL167C, strain pmr1, hits give low values 0.96 | locus YGL173C, strain kem1, hits give low values 0.959 | locus YGL227W, strain vid30, hits give low values 0.977 | locus YGL240W, strain doc1, hits give low values 0.959 | locus YGL248W, strain PDE1, hits give low values 1.01 | locus YGL253W, strain hxk2, hits give low values 0.983 | locus YGR135W, strain pre9, hits give low values 1.02 | locus YGR229C, strain SMI1, hits give low values 1.02 | locus YGR252W, strain gcn5, hits give low values 1.03 | locus YHR013C, strain ard1, hits give low values 0.979 | locus YHR027C, strain rpn1, hits give low values 0.989 | locus YHR030C, strain SLT2, hits give low values 1.01 and 1 | locus YHR079C, strain IRE1 (second series), hits give low values 1.03 | locus YHR079C, strain IRE1, hits give low values 1 | locus YHR094C, strain hxt1, hits give low values 1.02 | locus YHR129C, strain ARP1, hits give low values 1.01 | locus YHR142W, strain chs7, hits give low values 0.966 | locus YHR200W, strain rpn10, hits give low values 1.02 | locus YIL066C, strain RNR3, hits give low values 1.01 | locus YIL073C, strain SPO22, hits give low values 1.06 | locus YIL125W, strain kgd1, hits give low values 1.02 | locus YIR030C, strain dcg1, hits give low values 1.03 | locus YJL092W, strain hpr5, hits give low values 0.978 | locus YJL095W, strain BCK1 (second series), hits give low values 0.974 | locus YJL095W, strain BCK1, hits give low values 1.02 and 0.989 | locus YJL115W, strain asf1, hits give low values 0.967 | locus YJL129C, strain trk1, hits give low values 0.931 | locus YJL134W, strain LCB3, hits give low values 1.01 | locus YJL154C, strain vps35, hits give low values 0.962 | locus YJL164C, strain tpk1, hits give low values 1 | locus YJL166W, strain qcr8, hits give low values 0.953 | locus YJL168C, strain set2, hits give low values 1.02 | locus YJL187C, strain SWE1 (second series), hits give low values 1.02 | locus YJR043C, strain POL32, hits give low values 0.998 | locus YJR066W, strain TOR1, hits give low values 0.992 | locus YJR075W, strain HOC1, hits give low values 1.01
